What all share (assay): NCI-60 one-dose screen, 48 h (100 = growth as untreated, 0 = no growth, -100 = all killed)
What all share (conditions): 10 µM unless noted

The test system of assay [1] is NCI-H23 lung.
Assay [2] has as its system NCI-H226 lung.
The test system of assay [3] is NCI-H322M lung.
The subject of assay [4] is HOP-62 NSCLC.
The test system of assay [5] is NCI-H460 lung.
Assay [6] has as its system HOP-92 NSCLC.
For assay [7], the system named is NCI-H522 lung.
Assay [8] concerns A549/ATCC NSCLC.
The subject of assay [9] is 786-0 renal.
Assay [10] concerns COLO 205 colon.
For assay [11], the system named is DU-145 prostate.
Assay [12] has as its system K-562 leukemia.
The test system of assay [13] is MALME-3M melanoma.
For assay [14], the system named is MDA-MB-231 breast.
Assay [15] concerns RXF 393 renal.
The test system of assay [16] is SF-268 CNS.
Assay [17] deals with SF-295 CNS.
Assay [18] concerns SF-539 CNS.
Assay [19] relates to UACC-257 melanoma.
The test system of assay [20] is M14 melanoma.

The text below walks through data of PubChem BioAssay (NCI).

About 83,000 compounds went through this panel and 20% of them were active in at least one assay; those are over-represented in the sample as a whole.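 How to read the values: 0–100, growth inhibition (40 = 60% inhibited); 0, no net growth; -100 to 0, cell death (-40 = 40% of starting cells died; -100 = all dead).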 A number with no mark means an inactive call. Active and inactive are the calls of the source. How the source made its calls: active means growth percent below 10; inactive means the rest.

Consider `O=C1NN(c2ccccc2)C(c2ccc(Cl)cc2)N2CCC[C@H]12` (stereo not given in full), for which the growth in assay [1] is 90.7%; in [2] it was 95.6%; in [3], 94.1%; in [4], 98.8%; in [5] it was 103%; in assay [6], 100%. Further, the growth in assay [7] is 106%; in [8], 103%; in assay [9], 105%; in assay [10], 108%; in assay [11] it was 100%; in assay [12], 97%. Also, the growth in assay [13] was 92.2%; in assay [14], 113%; in [15], 108%; in assay [16], 97.4%; in [17], 101%; in assay [18] it was 111%. Also, the growth is 94.7% in assay [19] and 97.9% in assay [20].

Turning to `Cc1cccc2nc3c(n12)C(=O)C(=O)c1ccccc1-3`, the growth was 39.6% in [1]; 80% in assay [2]; 90% in assay [3]; 26% in assay [4]; 37.3% in assay [5]; 92.6% in [6]. The growth in [7] was 43.8%; in assay [8], 61.2%; in assay [9], 106%; in [10], 98.3%; in [11], 76.9%; in assay [12], 28.9%. For the same molecule, the growth in assay [13] is 64.4%; in [14], 63.9%; in [15], 103%; in assay [16], 80.8%; in [17], 82.7%; in assay [18], 69.3%. In addition, the growth is 49.5% in assay [19] and 67.1% in assay [20].

As to `Cc1nc2sc(C(=O)Nc3cccc4ccccc34)c(N)c2cc1C(C)O` (stereo not given), the growth was 26.2% in assay [1]; 70.7% in assay [2]; 44.8% in assay [3]; 39.8% in [4]; 9.5% (active) in assay [5]; 83.7% in [6]. The growth is -15.9% (active) in assay [7]; 22.7% in [8]; 34.1% in assay [9]; -5.28% (active) in assay [10]; 13.6% in assay [11]; 8.19% (active) in assay [12]. In addition, the growth was 85.1% in assay [13]; 33.1% in assay [14]; 21.7% in assay [15]; 51.4% in assay [16]; 10.8% in [17]; 0.0649% (active) in assay [18]. Moreover, the figures for the growth in assay [19] and in [20] were 64% and 15.4%, respectively.

Regarding `Cc1c(O)c(=O)ccn1-c1nc2ccccc2s1`, the growth in assay [1] was 102%; in assay [2] it was 92.5%; in assay [3] it was 88%; in assay [4], 87.3%; in assay [5] it was 99.3%; in [6] it was 98.4%. Further, the growth in [7] is 75.4%; in assay [8] it was 92.5%; in assay [9], 84.6%; in assay [10], 96.4%; in assay [11], 103%; in [12], 110%. In addition, the growth was 96.6% in assay [13]; 93.2% in [14]; 87.8% in [15]; 90.6% in assay [16]; 105% in assay [17]; 102% in [18]. The growth in [19] was 90%; in assay [20] it was 84.2%.

Consider `CC(=O)ON1CCCC(P(=O)(OCOC(=O)C(C)(C)C)OCOC(=O)C(C)(C)C)C1=O` (stereo not given), for which the growth was -16.6% (active) in assay [1]; -4.94% (active) in assay [2]; -10.6% (active) in [3]; 5.37% (active) in [4]; 2.52% (active) in [5]; -6.66% (active) in [6]. Also, the growth in assay [7] is -11% (active); in assay [8] it was 7.74% (active); in assay [9], 12.3%; in [10], 2.35% (active); in [11], 10.7%; in [12], 3.72% (active). In addition, the growth was -8.77% (active) in assay [13]; -6.53% (active) in assay [14]; -20.8% (active) in [15]; 1.95% (active) in assay [16]; 34.5% in assay [17]; 11.3% in [18]. Also, the results for the growth in assay [19] and in assay [20] were 19.2% and 12.9%, respectively.

As to `Cc1c(Cl)cccc1NC(=O)c1sc2nc3c(cc2c1N)CN(Cc1ccccc1)CC3`, the growth in assay [1] was 66.1%; in assay [2], 72.3%; in assay [3], 73.1%; in assay [4], 38.4%; in [5], 22%; in [6] it was 51.8%. Moreover, the growth in [7] is 0.814% (active); in [8], 58.6%; in [9], 42.9%; in assay [10], 51.5%; in [11] it was 30.5%; in assay [12], 10%. Moreover, the growth is 49.5% in assay [13]; 86.3% in [14]; 68.8% in [15]; 42.3% in [16]; 21.8% in [17]; 39.3% in assay [18]. In addition, the growth in assay [19] is 63.6%; in assay [20], 26.8%.

On to `NCCCn1c2c(c3cc(-c4ccn[nH]4)ccc3c1=O)C(=O)c1ccccc1-2`, for which the growth is 57.6% in [1]; 56.9% in assay [2]; 67.8% in [3]; 42.4% in assay [4]; 11.8% in [5]; 79.2% in assay [6]. Besides, the growth in [7] was 30.6%; in assay [8], 28.4%; in assay [9] it was 41%; in [10], 43.8%; in assay [11], 33.8%; in assay [12], 6.99% (active). Also, the growth was 75.2% in assay [13]; 68.1% in assay [14]; 79.5% in assay [15]; 52.8% in [16]; 61.7% in [17]; 75.2% in assay [18]. The growth was 102% in [19] and 74.8% in assay [20].

In the case of `O=c1c2ccccc2n(CC(O)CN2CCCC2)c2c(Br)cccc12` (stereo not given), the growth in assay [1] was 131%; in [2], 122%; in [3], 110%; in assay [4], 100%; in assay [5], 106%; in assay [6] it was 90.2%. Further, the growth is 101% in assay [7]; 87% in assay [8]; 98.8% in [9]; 82.4% in assay [10]; 105% in assay [11]; 92.9% in assay [12]. Further, the growth in [13] was 125%; in assay [14], 129%; in assay [15] it was 98.9%; in assay [16], 94.8%; in assay [17], 106%; in assay [18], 94.9%. The results for the growth in assay [19] and in assay [20] were 98.6% and 98.7%, respectively.
